Data on 14 molecules can be found in PubChem BioAssay (NCI).

Compounds without any hit were thinned out: in the full panel of roughly 83,000, 20% have a hit.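 In brief: 96-well plates, 48 h treatment, single concentration, percent growth endpoint.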 Activity calls are given as the source filed them. Rule for the calls: active = growth percent below 10; inactive = the rest.

For this assay, the system named is PC-3 prostate. Nature of the assay: NCI-60 one-dose screen, 48 h (100 = growth as untreated, 0 = no growth, -100 = all killed). Conditions: 10 µM unless noted.
In the case of `FC(F)(F)c1cc(-c2nnc3n2N=C(N2CCCC2)CS3)cc(C(F)(F)F)c1`, the growth was 84.2% (inactive).

In the case of `Clc1ccc(C2=NN(c3ccc(Cl)cc3)C(c3cccc(Nc4ccnc5cc(Cl)ccc45)c3)C2)cc1` (centres undefined), the growth was 65.7% (inactive).

Consider `C=CCN(/C=C/CN(CC=C)CC=C)CC=C`, for which the growth was 89.4% (inactive).

In the case of `COc1ccc(-c2nnc3c4[nH]cnc4ncn23)c(OC)c1`, the growth was 40.7% (inactive).

Consider `Cc1ccc(S(=O)(=O)NCCN2c3nc4ccccc4cc3Sc3cc4ccccc4nc32)cc1`, for which the growth is 77.3% (inactive).

As for `O=C(CNC(=O)c1cccc2ccccc12)Nc1ccccc1Oc1cccc(O)c1`, the growth was 28.1% [5 µM] (inactive).

`COc1ccc2c(=O)c(OC)c(-c3cc(OC)c(OC)c(OC)c3)oc2c1`: the growth was 67.7% (inactive).

With `COc1cnc2c(c1)C(=O)c1c-2n(CCCN2CCC(O)CC2)c(=O)c2cc(F)ccc12`, the growth was 3.1% (active).

On to `O=C(/C=C/c1c(-c2ccccc2)[nH]c2ccccc12)S(=O)(=O)c1ccccc1`, for which the growth was 36.5% (inactive).

As to `O=C(Nc1nc2c(C(F)(F)F)cccc2s1)c1cc(Cl)ccc1O`, the growth was 3.52% (active).

`CCN(CC)CCOCC[C@H]1CC[C@H]2[C@@H]3[C@H](C)Cc4cc(OS(N)(=O)=O)ccc4[C@H]3CC[C@]12C`: the growth is -88.8% (active).

Regarding `NS(=O)(=O)c1ccc(N2CC(c3nc4ccccc4[nH]3)CC2=O)cc1` (centres undefined), the growth is 90.8% (inactive).

Regarding `COc1cnc2c(c1)C(=O)c1c-2n(CCCN2CCCC2)c(=O)c2cc(F)ccc12`, the growth was 9.68% (active).

For the molecule `COc1ccc(-n2cnc3cc(C(=O)N4CCCCC4)ccc32)cc1`, the growth is 94.6% (inactive).
